Inconclusive results are not listed. Active and inactive are the calls of the source. The call rests on the fitted dose curve; in most records, active means well fitted curve in the direction sought with a large enough effect; inconclusive means small, poorly fitted or top-dose-only effect, or another doubt; inactive means no such curve, though single readings can be large; an effect the other way counts as inactive or inconclusive. Where a SMILES comes first, the peptide text is derived from it. Bridges are numbered along the chain shown (N, C = ends). [ ]: non-standard residue; d: D form. hArg = N=C(N)NCCCC[C@H](N)C(=O)O; Mpa = O=C(O)CCS
Columns and labels:
WaGa = test: qHTS assay to identify novel small-molecules to repurpose for Merkel cell carcinoma treatment (AID 1296009); conditions: MCC and control cell lines, CellTiter-Glo viability, 72 h; series mostly up to 46 µM; further: nearly all actives have a fitted effect of over 60% in size
How it was run: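 Cells were treated for 72 hr at 37 degree celsius with compounds in 8- or 11-point dose response. Viability was read by CellTiter-Glo luminescence, normalized to no-cell (cytotoxicity) and DMSO controls.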

C33A = test: Primary qHTS to identify gynecologic anti-cancer compounds using libraries of approved drugs and bioactive compounds (AID 1345084); conditions: Gynecologic cancer cell panel viability, ATPlite luminescence, 48 h; series mostly up to 57.5 µM; further: nearly all actives have a fitted effect of over 55% in size
How it was run: (§1)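 Cell viability after 48 h drug treatment, ATPlite luminescence readout; five doses.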

CAOV3 = test: as above; conditions: Gynecologic cancer cell panel viability, ATPlite luminescence, 48 h; series mostly up to 57.5 µM
How it was run: as §1

CASKI = test: as above; conditions: Gynecologic cancer cell panel viability, ATPlite luminescence, 48 h; series mostly up to 57.5 µM
How it was run: as §1

Es-2 = test: as above; conditions: Gynecologic cancer cell panel viability, ATPlite luminescence, 48 h; series mostly up to 57.5 µM
How it was run: as §1

HeLa = test: as above; conditions: Gynecologic cancer cell panel viability, ATPlite luminescence, 48 h; series mostly up to 57.5 µM
How it was run: as §1

Hek293T = test: as above; conditions: Gynecologic cancer cell panel viability, ATPlite luminescence, 48 h, control line for the selectivity index; series mostly up to 57.5 µM
How it was run: as §1

JEG-3 = test: as above; conditions: Gynecologic cancer cell panel viability, ATPlite luminescence, 48 h; series mostly up to 57.5 µM
How it was run: as §1

OV90 = test: as above; conditions: Gynecologic cancer cell panel viability, ATPlite luminescence, 48 h; series mostly up to 57.5 µM
How it was run: as §1

PA-1 = test: as above; conditions: Gynecologic cancer cell panel viability, ATPlite luminescence, 48 h; series mostly up to 57.5 µM
How it was run: as §1

Measured: Potency

Cn1c(=O)c2c(ncn2CCO)n(C)c1=O
inactive: all assays above

CN1CC(=O)NC1=N
not listed: PA-1
inactive: all other assays above

O[C@@H]1CO[C@H]2[C@@H]1OC[C@@H]2O
inactive: all assays above

CCCCCCCCCCCCCCCCCCO
not listed: PA-1
inactive: all other assays above

O=C(/C=C/c1ccccc1)OCc1ccccc1
inactive: all assays above

CC(=O)Oc1cccc(C)c1
inactive: all assays above

O=C(CCBr)N1CCN(C(=O)CCBr)CC1
inactive: all assays above

O=C(Cn1ccnc1[N+](=O)[O-])NCc1ccccc1
inactive: all assays above

O=C(O)c1ccc[n+]([O-])c1
inactive: all assays above

CC(C)=CCC/C(C)=C/CO
inactive: all assays above

CC(N)CCCC(C)(C)O (stereo unspecified)
inactive: all assays above

CCCC(O)C(CC)CO (stereo unspecified)
not listed: PA-1
inactive: all other assays above

CC(=O)Nc1cccc(O)c1
inactive: all assays above

CCN(CC)S(=O)(=O)c1ccc(C(=O)O)cc1
inactive: all assays above

NC(=O)[C@@H]1CSSCCC(=O)N[C@@H](CCCCN=C(N)N)C(=O)NCC(=O)N[C@@H](CC(=O)O)C(=O)N[C@@H](Cc2c[nH]c3ccccc23)C(=O)N2CCC[C@H]2C(=O)N1 ([Mpa][hArg]GDWPC-NH2; disulfide 1-7)
inactive: all assays above

Cc1[nH]c(C)c(Cl)c(=O)c1Cl
inactive: all assays above

CCCNC(C)C(=O)Nc1c(C)csc1C(=O)OC (stereo unspecified)
inactive: all assays above

CC(C)NC[C@@H](O)COc1ccc(CC(N)=O)cc1
inactive: all assays above

Cc1ccsc1/C=C/C1=NCCCN1C
inactive: all assays above

CC(=O)Nc1ccc(OCCOCCOc2ccc(NC(C)=O)cc2)cc1
inactive: all assays above

Cc1c(N(C)C)c(=O)n(-c2ccccc2)n1C
inactive: all assays above

CC(=O)N(CC(O)CO)c1c(I)c(C(=O)NCC(O)CO)c(I)c(C(=O)NCC(O)CO)c1I (stereo unspecified)
inactive: all assays above

CC(=O)N[C@H]1[C@H]([C@H](O)[C@H](O)CO)OC(C(=O)O)=C[C@@H]1N=C(N)N
inactive: all assays above

CC1CCc2cc(F)cc3c(=O)c(C(=O)O)cn1c23 (stereo unspecified)
inactive: all assays above

CN1CCN(C(=O)C2CCCCC2)CC1
inactive: all assays above

O=C(OOC(=O)c1ccccc1)c1ccccc1
inactive: all assays above

O=C1c2ccccc2C(=O)C1c1ccc(Br)cc1
inactive: all assays above

C/C(=C(\CCO)SS/C(CCO)=C(\C)N(C=O)Cc1cnc(C)nc1N)N(C=O)Cc1cnc(C)nc1N
inactive: all assays above

Cc1c(C)c2c(c(C)c1OC(=O)c1cccnc1)CC[C@@](C)(CCC[C@H](C)CCC[C@H](C)CCCC(C)C)O2
inactive: all assays above

C[n+]1ccccc1/C=N/O
not listed: PA-1
inactive: all other assays above

CC(C)CCCC(C)CCCC(C)CCCCC(C)CCCC(C)CCCC(C)C (stereo unspecified)
inactive: all assays above

COC(=O)c1cccnc1
inactive: all assays above

CN1C(C)(C)CCCC1(C)C
inactive: all assays above

COc1cc(C(=O)NCCCCCC(=O)O)cc(OC)c1OC
not listed: PA-1
inactive: all other assays above

Nc1ccc(S(=O)(=O)c2ccc(N)cc2)cc1
not listed: PA-1
inactive: all other assays above

Cc1ncc(CO)c(CN)c1O
not listed: JEG-3 | OV90 | PA-1
inactive: all other assays above

C/C=C/C(=O)N(CC)c1ccccc1C
inactive: all assays above

O=C(O)CCCc1ccccc1
inactive: all assays above

COC(=O)c1ccc(O)cc1
inactive: all assays above

CC[N+](C)(CC)CCOC(=O)C1c2ccccc2Oc2ccccc21
inactive: all assays above

CCCCCCCC(=O)OCC(COC(=O)CCCCCCC)OC(=O)CCCCCCC
inactive: all assays above

FC(F)(F)C(Cl)Br (stereo unspecified)
inactive: all assays above

C[C@]1(Cn2ccnn2)[C@H](C(=O)O)N2C(=O)C[C@H]2S1(=O)=O
inactive: all assays above

O=C(O)Cc1ccc(CCNS(=O)(=O)c2ccc(Cl)cc2)cc1
inactive: all assays above

C=CCOc1ccccc1OCC(O)CNC(C)C (stereo unspecified)
inactive: all assays above

Cc1cccc(Nc2ccccc2C(=O)O)c1C
inactive: all assays above

Reference: PubChem BioAssay (NCATS)
